Assay outcomes deposited in PubChem by several laboratories.
A selection: hits, their analogues and other compounds. The true share with any hit is near 2%.
bovine MsrA act – bovine MsrA enzyme activators, primary screen, biochemical, absorbance, HTS. AID 602163, 2012. purified bovine MsrA, absorbance read-out. 360,000 tested, 0.3% active. activation, % at 10.6 µM. Methionine sulfoxide reductase A (Bos taurus); in the data active = activation above about 7.5%;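 also: 0% = vehicle and 100% = reference activator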
MsrA inhibitor – bovine MsrA enzyme inhibitors, primary screen, biochemical, absorbance, HTS; Methionine sulfoxide reductase A (Bos taurus); purified bovine MsrA, absorbance read-out; inhibition, % at 15.5 µM; 360,000 tested, 0.75% active; AID 651718, 2012;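 also: 0% = vehicle wells with enzyme and 100% = reference inhibitor wells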
PKA-R1A act – activators of PKA-R1A holoenzyme, primary screen, biochemical, fluorescence polarization, Cy5-IP20, bovine R1A, mouse PKAc; PKA-R1A dissociation; scaled: DMSO 0%, 113 µM cGMP 100%; activation, % at 11.4 µM; 340,000 tested, 0.083% active; AID 504707, 2011;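 active = percent activation above the mean of all tested compounds plus 3 SD, cut at about 19% in these data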;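 also: higher means more PKAc released from R1A so a rise in polarization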
PKA-R2B activ – activators of PKA-R2B holoenzyme, primary screen, biochemical, fluorescence polarization, Cy5-IP20, human | PKA-R2B holoenzyme dissociation; R2B truncated from residue 108, S112A mutant; 0% DMSO only, 100% 113 µM cGMP | 340,000 tested, 0.079% active | cAMP-dependent protein kinase catalytic subunit beta (Homo sapiens) + cAMP-dependent … | activation, % at 11.4 µM;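 active = activation above a cutoff set at the mean over all compounds plus 3 SD, cut at about 18% in these data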;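 also: higher means more holoenzyme dissociation and a rise in polarization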
Target sequence (P31323 whole entry, looked up, other chains not shown, the tested form may be a part): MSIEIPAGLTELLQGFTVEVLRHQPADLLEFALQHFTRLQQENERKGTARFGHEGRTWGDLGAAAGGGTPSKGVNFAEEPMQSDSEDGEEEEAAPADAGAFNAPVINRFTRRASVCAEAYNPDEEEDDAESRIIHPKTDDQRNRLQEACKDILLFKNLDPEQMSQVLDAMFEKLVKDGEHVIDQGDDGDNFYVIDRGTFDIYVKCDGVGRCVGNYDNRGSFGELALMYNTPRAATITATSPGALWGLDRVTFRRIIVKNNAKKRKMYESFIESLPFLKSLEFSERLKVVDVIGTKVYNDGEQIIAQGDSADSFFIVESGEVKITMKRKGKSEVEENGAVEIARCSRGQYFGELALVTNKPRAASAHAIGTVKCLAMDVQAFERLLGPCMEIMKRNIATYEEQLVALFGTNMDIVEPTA
Mot1-301 SUMO – yeast Mot1-301 growth rescue at high temperature, primary screen, SUMOylation pathway inhibitor project, S. cerevisiae, ATP luminescence, 38.5C | S. cerevisiae Mot1-301 growth rescue; percent above DMSO median, 100 means doubled | growth rescue, % at 18.8 µM | 320,000 tested, 1% active | AID 2716, 2010;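 active = every valid replicate shows activation above 250% relative to neutral control wells; inactive = the rest, any valid replicate at or below 250%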;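 also: OY570 slx delta 5 strain wells were the positive control but not used for scaling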
MsrA conf – bovine MsrA inhibitors, retest, confirmation, biochemical, absorbance, HTS. shares compounds with MsrA inhibitor. AID 651822, 2012. 2,300 tested, 41% active. purified bovine MsrA, absorbance read-out. inhibition, % at 15.5 µM;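 also: coupled to thioredoxin reductase with NADPH and selenocystamine and DMSO as substrate; 0% = vehicle only and 100% = full effect of reference inhibitor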
An asterisk follows results filed as active; x = no result given. Rule as the data show it, unless noted: active = inhibition above about 4.5%; inactive = the rest.

SMILES | bovine MsrA act | MsrA inhibitor | PKA-R1A act | PKA-R2B activ | Mot1-301 SUMO | MsrA conf
O=C(Nc1cccc2ccccc12)OC[C@@H]1CSCCS(=O)(=O)N1 | x | -0.9 | x | x | x | x
O=C(Oc1coc(CSc2ncccn2)cc1=O)c1cccc([N+](=O)[O-])c1 | -3.4 | 0.4 | 6.0 | 3.3 | 12.4 | x
O=C(NCc1ccco1)c1ccc(N2CCOCC2)c([N+](=O)[O-])c1 | -0.3 | -1.5 | 9.1 | 7.6 | 10.7 | x
O=c1oc2ccc([N+](=O)[O-])cc2c(N2CCOCC2)c1[N+](=O)[O-] | x | 5.1* | x | x | -9.9 | 0.8
O=C(/C=C(\Nc1ccc(F)cc1)c1ccccc1)c1ccccc1 | x | 0.6 | x | x | x | x
C[C@@H]1CN([C@@H](C)CO)C(=O)CCCn2nncc2CO[C@H]1CN(C)Cc1ccc(O)cc1 | x | -0.1 | x | x | x | x
Cc1cc(-c2ccc(/C=N/n3cnnc3)o2)ccc1Cl | -5.0 | 4.8* | -8.5 | 4.0 | 98.0 | 2.8
CCOC(=O)/C(C#N)=C/Nc1cc(F)ccc1C | -6.4 | 5.8* | -7.9 | 3.7 | 9.5 | 1.4
COCCn1c(=S)[nH]c2sc3c(c2c1=O)CCCC3 | 2.8 | 5.5* | 4.1 | -10.4 | 71.7 | 3.2
CCOc1ncccc1C(=O)Nc1ccc2c(c1)OCO2 | -3.4 | 5.0* | -11.8 | 12.5 | -15.1 | 4.5
CCOC(=O)C1=C(O)/C(=C/c2ccc(OCC(=O)O)c(OCC)c2)SC1=Nc1ccc(OC)cc1 | -2.0 | 4.7* | -6.5 | 7.3 | 87.9 | 3.0
CC/C(=N\Nc1ccc([N+](=O)[O-])cc1[N+](=O)[O-])c1ccc(O)cc1 | -1.7 | 6.7* | 5.2 | -6.3 | 8.0 | 1.3
CCCCOc1ccc(C(=O)NC2CCCCN(CCC)C2=O)cc1 (stereo not given) | x | -0.2 | x | x | x | x
Nc1c(C(=O)NCc2ccc3c(c2)OCO3)nnn1CC(=O)Nc1ccc(Br)cc1 | -0.7 | 0.9 | -10.2 | -2.4 | -9.2 | x
Cc1ccc(NC(=O)C2CCCO2)cc1[N+](=O)[O-] (stereo not given) | -4.2 | 39.4* | 8.5 | 4.1 | -8.9 | 8.4*
O=C(N[C@H](C(=O)N1CCC[C@H]1C(=O)NC1CCCC1)C1CCCCC1)c1ccccn1 | x | -1.0 | x | x | x | x
CNC(=S)N1N=C(c2ccc(C)cc2)CC1c1ccc(OC)cc1 (stereo not given) | -2.0 | 4.4 | -6.6 | -2.2 | -10.3 | x
Cn1cc(/C=C(\NC(=O)c2ccccc2Cl)C(=O)NCCCN2CCOCC2)c2ccccc21 | -2.8 | 3.6 | -2.6 | -3.4 | -7.0 | x
CSc1nnc(NC(=O)c2ccc3c(c2)OCO3)s1 | -4.5 | -0.5 | 1.6 | 8.0 | 57.2 | x
COc1cc(C(=O)N/N=C/c2sccc2C)cc(OC)c1OC | -2.4 | 5.1* | -3.3 | -6.3 | x | 4.2
CCOc1ccc(-c2nc(C#N)c(N3CCN(Cc4ccccc4)CC3)o2)cc1 | -6.7 | 0.0 | -5.5 | -0.7 | 7.9 | x
Cc1nnc(N/N=C/c2ccc(-c3ccccc3F)o2)n1N | 1.4 | 6.1* | 4.2 | -12.8 | -3.7 | 6.0*
CC(C)Cn1cc(C(=O)NCCCN2CCCC2=O)c2c3ccccc3n(C)c2c1=O | -11.4 | 4.9* | 1.3 | -7.2 | 8.3 | 0.7
COc1ccc(/C=C/C(=O)c2c(O)ccc3c(C)cc(=O)oc23)cc1 | -4.7 | 5.4* | -2.4 | 2.8 | -1.4 | 5.1*
Cc1c(C(=O)O)cccc1-c1ccc(/C=N/n2cnnc2)o1 | -6.5 | 6.5* | 7.2 | -4.8 | 8.0 | 4.7*
SMILES | bovine MsrA act | MsrA inhibitor | PKA-R1A act | PKA-R2B activ | Mot1-301 SUMO | MsrA conf
COc1ccc(NC(=O)c2cc(-c3cc(F)ccc3OC(C)C)n[nH]2)cc1OC | -1.8 | -0.7 | x | x | x | x
NC(=O)N\N=C/C=C/C=C/c1ccc(F)cc1 | -7.7 | 5.2* | -7.4 | -4.7 | 83.4 | 3.5
COc1cc(/C=N/NC(=O)c2c(C)nnn2-c2nonc2N)ccc1O | -11.0 | 5.0* | -5.2 | -13.2 | 6.4 | 3.6
Nc1cc(Cl)ccc1N1CCCCC1 | -5.3 | -0.7 | -7.3 | -2.5 | -9.9 | x
Cc1ccc2nc(Cl)c(/C=N/NC(=O)CN3CCOCC3)cc2c1 | -5.6 | 2.2 | 3.8 | -11.0 | 12.6 | x
CC(C)(C)c1cc(-c2ccco2)c(C#N)c(SCC#N)n1 | -0.4 | 9.2* | 17.6 | -6.0 | 7.1 | 5.2*
O=C(/C=C(\Nc1ccc(Cl)c(C(F)(F)F)c1)c1ccccc1)c1ccccc1 | x | 0.0 | x | x | x | x
CN(C)S(=O)(=O)c1cccc(NC(=O)CSc2nnnn2-c2ccccc2)c1 | -2.0 | -1.5 | -9.2 | -13.8 | 2.1 | x
Cc1cc(C)c2nc(C(F)(F)F)nc(N3CC(C)OC(C)C3)c2c1 (stereo not given) | -2.4 | 14.3* | 4.0 | -3.4 | 111.8 | 20.9*
N#Cc1ccc(S(=O)(=O)N2CCCc3nc(-c4ccc(Br)cc4)ccc32)cc1 | x | -0.2 | x | x | x | x
COc1cc(/C=N/NC(=O)c2c(C)nc3ccc(Cl)cn23)cc(OC)c1OC | -3.6 | 2.9 | 6.1 | 5.9 | -7.1 | x
COc1ccc(C(=O)N/C(=C\c2cn(C)c3ccccc23)C(=O)NCCN2CCOCC2)cc1OC | -11.7 | 4.8* | 4.8 | 6.8 | 154.9 | 4.3
CC(C(=O)Nc1ccccc1Br)c1ccc([N+](=O)[O-])cc1 (stereo not given) | -14.3 | -0.1 | -0.3 | -0.5 | -2.3 | x
Cc1cc2c(cc1C)CSC(c1ccc3ccccc3c1O)SC2 | -2.0 | 1.4 | -8.8 | -5.8 | -11.2 | x
COc1cc(C(=O)N/C(=C\c2cn(C)c3ccccc23)C(=O)NCCN2CCOCC2)cc(OC)c1OC | -5.7 | 5.3* | -6.2 | 5.0 | 129.6 | 3.7
C[C@@H]1CN([C@H](C)CO)C(=O)CCCn2nncc2CO[C@H]1CN(C)S(=O)(=O)c1cccc(F)c1 | -0.6 | 0.6 | -2.1 | -5.8 | x | x
Cc1noc(C)c1-c1ccc(C(=O)NCCN2CCOCC2)c2occc12 | -1.0 | -0.7 | x | x | x | x
CCSc1nc2c(c(=O)[nH]1)C(c1ccncc1)C(C(=O)OC(C)C)=C(C)N2 (stereo not given) | -3.1 | -0.6 | -6.4 | -3.0 | 0.7 | x
CCCCCCCCN1C(=O)[C@@H](CC(=O)NCC23CC4CC(CC(C4)C2)C3)C[C@@]2(C(=O)OC)C1=C[C@H](C(C)(C)C)O[C@@H]2C | x | 0.4 | x | x | x | x
O=C1C=C(c2ccc(O)cc2)C[C@@H](c2ccc3c(c2)OCO3)C1 | -7.8 | 6.8* | 0.7 | -3.1 | -3.8 | 2.0
COc1cc(/C=N/NC(=O)c2ccncc2)ccc1OCCN1CCCCC1 | 3.4 | 5.4* | -15.9 | -4.3 | 5.5 | 2.4
O=C(Nc1ccc(-c2nc3ccccc3o2)c(O)c1)c1cc(-n2cnnc2)ccc1Cl | 2.9 | 4.8* | -15.5 | -10.2 | 7.3 | 0.0
COc1cc(-c2nc3ccccn3c2/N=C/c2cc(OC)c(O)cc2Cl)ccc1O | -5.1 | 4.7* | 6.3 | 14.1 | -1.2 | 2.8
